From PubChem BioAssay come the findings set out here.

Experiment [1] is described as follows: Her2 expression decrease, cell viability multiplex – SKBR3 breast tumor cells, AlphaScreen, ATP viability, primary screen (AID 461;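 active means Her2 level under about 52% in both replicate screens, with viability over 70% of control, limit read from the data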;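 on Her2 level: lower value means less Her2 protein in the cells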;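 on viability: percent of carrier control wells set as 100% viability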). The note with it: SKBR3 Her2 protein level, 18-24 h, measured here: SKBR3 viability, ATP luminescence, at 10 µM. On the technique in general: Bead proximity is the source of the signal in Alpha formats.
Experiment [2] concerns the target Receptor tyrosine-protein kinase erbB-2 (Homo sapiens) (UniProt P04626). Described as above. To be noted: 18-24 h, at 10 µM, stronger effect = lower value.
Experiment [3] in a line: reduced viability of SK-BR-3 breast cancer cells – cell-based, 24 h, human, pilot screen (AID 572;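 active means viability at or below 10% of carrier control in both of two separate runs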;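 further: compound exposure lasted between 18 and 24 h rather than exactly 24 h; 100% = carrier-treated control wells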). The note with it: SK-BR-3 viability, CellTiter-Glo luminescence, at 10 µM, stronger effect = lower value.
A short description of experiment [4]: HUVEC growth inhibition – cell-based, human, primary screen (AID 575;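 active means viability at or below 30% in both replicate assays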;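 further: 100% = median of untreated cell wells with 0.1% DMSO on each plate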). To be noted: HUVEC proliferation, CellTiter-Glo luminescence, 72 h; at 10 µM; stronger effect = lower value. Background: ATP-based viability assays read luminescence as a measure of living cells.
Experiment [5] in a line: H69AR cell proliferation blockers – human, duplicate replicates, primary screen (AID 580;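 active means viability at or under a set limit in both replicates, limit being median viability minus 3 SD, cut at about 48% in these data, passing the limit was not always enough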;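 further: 100% = mean luminescence of untreated wells and 0% = no signal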). To be noted: H69AR lung tumor cells viability, ATP luminescence, 72 h; at 10 µM; stronger effect = lower value.
Experiment [6] is described as follows: MRP1 drug-resistance reversers in H69AR cells – cell-based, doxorubicin co-treatment, pilot screen (AID 601;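 active means viability loss from added drug above about 55%, and viability with drug at most 40%, in both replicates, limit read from the data, passing the limit was not always enough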). To be noted: CellTiter-Glo, 72 h, at 10 µM; for differential viability (reversal): stronger effect = higher value.
Experiment [7] is described as follows: yeast transport mutant growth inhibition pilot in 384-well plates, post-Golgi transport modulator project (AID 636; in the data active means inhibition above about 31%). The note with it: absorbance 615 nm, about 18 h, stronger effect = higher value.
Experiment [8] is described as follows: growth suppression of yeast trafficking mutant, preliminary HTS, modulators of trafficking downstream of Golgi apparatus project, 1536-format plate, OD 615 nm (AID 637). To be noted: yeast transport mutant growth, absorbance 615 nm, 18 h; stronger effect = higher value.
Experiment [9] in a line: S. cerevisiae growth inhibition in permissive medium (OD615), pilot counter-assay for S. cerevisiae lifespan shortening project, permissive growth control (AID 705;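 active means growth inhibition above 25% in both replicates, a cutoff set 3 SD above the mean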). The note with it: OD615, 24 h, at 10 µM, stronger effect = higher value.
The nature of experiment [10]: S. cerevisiae growth inhibition in restrictive medium, OD615, pilot screen, restrictive growth control, yeast lifespan reduction project (AID 706;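 active means growth inhibition above a set limit, 3 SD over mean compound inhibition, in both replicates, cut at about 43% in these data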;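 further: modified DeaD lifespan yeast strain shifted to restrictive glucose medium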). The note with it: OD615, 48 h, at 10 µM, stronger effect = higher value.
Experiment [11] can be described thus: doxorubicin toxicity protection in MRP-1 cells – H69AR cells, CellTiter-Glo, duplicate, MRP-1 activator project, pilot screen (AID 807;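 active means viability increase at or above a cutoff of the median across tested compounds plus 3 SD, cut at about 8.5% in these data, passing the limit was not always enough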;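 further: compound pretreatment 18-22 h then 72 h combined with doxorubicin; 0% = doxorubicin alone and 100% = vehicle without doxorubicin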). The note with it: H69AR viability with doxorubicin, CellTiter-Glo luminescence; at 10 µM; stronger effect = higher value.
Experiment [12] is described as follows: viability of HCT116 without oncogenic beta-catenin – human colon tumor cells, pilot screen (AID 823;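 active means cell viability at or below a set limit in both duplicate runs, the limit being the all-compound median minus 4 SD, cut at about 23% in these data, passing the limit was not always enough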;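 further: 0% = wells killed by 20 µM Hyamine and 100% = untreated DMSO cell wells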). The note with it: HCT116 beta-catenin knockout viability, CellTiter-Glo, 60 h; at 10 µM; stronger effect = lower value.
Experiment [13] in a line: viability of PTEN-null HCT116 cells – cell-based, HCT116 clonal line, CellTiter-Glo, pilot screen (AID 824;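 active means viability at or below 27.92% in each of two runs, the all-compound median minus 4 SD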;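 further: 0% = 20 µM Hyamine control and 100% = vehicle cell control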). The note with it: HCT116 PTEN-deleted viability, 60 h, at 10 µM, stronger effect = lower value.
The nature of experiment [14]: RAM pathway blockade in budding yeast – dse1pr::URA3 reporter, 5-FOA selection, pilot screen (AID 869;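 active means inhibition over a set limit, the all-compound mean plus 3 SD, in both replicate runs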;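 further: 0% = DMSO wells with no growth and 100% = 10 µM 1-NA-PP1 with full growth; RAM network block rescues cells from 5-FOA so hits raise OD615 growth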). To be noted: S. cerevisiae dse1pr::URA3 5-FOA growth, OD615, 2 d; at 10 µM; stronger effect = higher value; strain carries analog-sensitive mutant Cbk1 kinase.
A short description of experiment [15]: RAM signaling pathway blockade in yeast – S. cerevisiae, Pdr1DBD-CYC8 efflux-inhibited sensitized strain, primary screen (AID 1298;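 active means RAM network inhibition above 8.4% in each of two replicates, 3 SD over the compound average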;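 further: 0% = DMSO untreated cells without growth and 100% = 10 µM 1-NA-PP1 full growth; higher means more yeast growth rescued from 5-FOA killing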). The note with it: S. cerevisiae cbk1-as DSE1-URA3 strain, 5-FOA growth OD615, 2 d; at 50 µM; stronger effect = higher value.
Setting [16] is: H69AR cells + 2 uM doxorubicin, measured here: viability with 2 uM doxorubicin, stronger effect = lower value.
Where [17] appears, read: H69AR cells, compound alone cytotoxicity.

Molecules are shown by their SMILES. Inconclusive results are not listed. Calls of active or inactive are those of the source. Unless noted, no stated cut-off is given here; in the data, active means inhibition above about 30%; inactive means the rest.

Sequence of Receptor tyrosine-protein kinase erbB-2 (Homo sapiens) (P04626 whole entry, looked up): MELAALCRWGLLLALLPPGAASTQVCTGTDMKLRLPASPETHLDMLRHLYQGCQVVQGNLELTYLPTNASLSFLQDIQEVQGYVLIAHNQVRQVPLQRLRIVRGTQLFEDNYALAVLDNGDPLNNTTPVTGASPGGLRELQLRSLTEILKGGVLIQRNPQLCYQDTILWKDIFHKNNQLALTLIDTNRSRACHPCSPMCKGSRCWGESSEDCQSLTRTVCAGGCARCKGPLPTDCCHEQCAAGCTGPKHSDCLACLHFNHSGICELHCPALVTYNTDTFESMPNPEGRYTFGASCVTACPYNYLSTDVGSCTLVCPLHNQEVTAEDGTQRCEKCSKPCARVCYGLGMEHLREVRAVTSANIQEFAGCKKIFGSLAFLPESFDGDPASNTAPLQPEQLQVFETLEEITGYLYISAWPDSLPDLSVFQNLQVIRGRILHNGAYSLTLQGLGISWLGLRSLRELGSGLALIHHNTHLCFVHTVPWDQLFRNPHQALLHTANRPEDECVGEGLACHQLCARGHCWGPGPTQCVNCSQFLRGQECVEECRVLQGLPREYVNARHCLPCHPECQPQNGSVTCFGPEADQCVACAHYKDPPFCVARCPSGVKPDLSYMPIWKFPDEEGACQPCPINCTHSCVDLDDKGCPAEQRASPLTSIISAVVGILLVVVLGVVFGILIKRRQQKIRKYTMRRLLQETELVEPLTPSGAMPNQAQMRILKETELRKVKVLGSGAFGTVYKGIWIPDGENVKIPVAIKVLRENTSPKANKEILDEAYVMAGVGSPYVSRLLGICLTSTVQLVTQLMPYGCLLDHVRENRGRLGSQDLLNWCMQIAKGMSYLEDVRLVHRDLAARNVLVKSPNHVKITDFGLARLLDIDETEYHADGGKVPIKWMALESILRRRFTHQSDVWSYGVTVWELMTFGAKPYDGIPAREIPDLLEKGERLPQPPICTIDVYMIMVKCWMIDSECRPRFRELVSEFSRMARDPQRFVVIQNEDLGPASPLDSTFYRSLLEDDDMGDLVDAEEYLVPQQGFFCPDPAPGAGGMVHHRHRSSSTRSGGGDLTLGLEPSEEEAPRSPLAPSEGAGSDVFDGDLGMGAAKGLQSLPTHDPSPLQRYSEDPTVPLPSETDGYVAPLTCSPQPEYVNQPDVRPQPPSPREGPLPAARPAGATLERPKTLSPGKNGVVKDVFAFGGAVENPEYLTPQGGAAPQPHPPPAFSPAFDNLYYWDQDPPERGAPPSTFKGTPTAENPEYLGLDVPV

By viability is commonly meant a read-out of living cells in per cent, often relative to untreated cells. A word on the inhibition: it is the relative decrease from the control value, in per cent. As for `CC(C)OC(=O)c1ccc(OC(=O)c2cccnc2)cc1`, the viability in experiment [1] is 91.5%; in [3], 91.5% (inactive); in [4] it was 102% (inactive); in experiment [5], 106% (inactive); in [6] (setting [16]), 94.6%; in experiment [6] (setting [17]) it was 106%. Moreover, the viability was 92.9% (inactive) in experiment [12] and 91.3% (inactive) in experiment [13]. In addition, the Her2 level in experiment [2] is 100% (inactive). The differential viability (reversal) in [6] (H69AR cells + 2 uM doxorubicin) is 11.3% (inactive). Further, the inhibition in experiment [7] is 3.65% (inactive); in experiment [8] it was -3.44% (inactive); in [14], 2.02% (inactive). Also, the growth inhibition in experiment [9] was 2.51% (inactive); in [10] it was 12.6% (inactive). Further, the viability increase in [11] was -2.98% (inactive). Moreover, the RAM network inhibition in [15] was 2.34% (inactive).
In the case of `O=C(c1ccco1)N1CCN(C(=O)c2sccc2-c2ccccc2)CC1`, the viability in experiment [1] is 93%; in [3], 93% (inactive); in experiment [4] it was 86.2% (inactive); in experiment [5] it was 83% (inactive); in experiment [6] (setting [16]), 89.8%; in [6] (setting [17]), 83%. The viability in [12] is 94.6% (inactive). Further, in experiment [2], the Her2 level is 104% (inactive). In addition, the differential viability (reversal) in experiment [6] (H69AR cells + 2 uM doxorubicin) is -6.79% (inactive). In addition, the inhibition is 2.3% (inactive) in experiment [7], -4.92% (inactive) in experiment [8] and 2.49% (inactive) in experiment [14]. The growth inhibition is -18.7% (inactive) in experiment [9] and -9.14% (inactive) in experiment [10]. In experiment [11], the viability increase is -5.64% (inactive). The RAM network inhibition in experiment [15] was 4.79% (inactive).
Regarding `c1ccc(-c2nnc(CSc3nncs3)o2)cc1`, the viability in experiment [1] was 104%; in experiment [3], 104% (inactive); in experiment [4] it was 88.4% (inactive); in experiment [5], 106% (inactive); in [6] (setting [16]), 92.9%; in experiment [6] (setting [17]) it was 106%. Besides, the viability in experiment [12] was 106% (inactive). For the same compound, the Her2 level in experiment [2] is 86.5% (inactive). In addition, the differential viability (reversal) in experiment [6] (H69AR cells + 2 uM doxorubicin) is 13.6% (inactive). Further, the inhibition in experiment [7] is -3.95% (inactive); in experiment [8], -4.67% (inactive); in experiment [14], 1.01% (inactive). The growth inhibition in experiment [9] was -16% (inactive); in experiment [10], 8.37% (inactive). The viability increase in experiment [11] is -0.84% (inactive). In [15], the RAM network inhibition is 5.21% (inactive).
Consider `c1nc(NCC2(N3CCOCC3)CCCCC2)c2ccsc2n1`, for which the viability is 82.5% in [1]; 82.5% (inactive) in experiment [3]; 97.7% (inactive) in [4]; 98.6% (inactive) in [5]; 99.2% in [6] (setting [16]); 98.6% in experiment [6] (setting [17]). Moreover, the viability in [12] is 78.8% (inactive). The Her2 level in experiment [2] was 93% (inactive). Besides, in experiment [6] (H69AR cells + 2 uM doxorubicin), the differential viability (reversal) is -0.545% (inactive). The inhibition in experiment [7] was -5.27% (inactive); in experiment [8], -2.54% (inactive); in experiment [14], 1.14% (inactive). Further, the growth inhibition in experiment [9] is -25.4% (inactive); in experiment [10], 3.08% (inactive). Further, the viability increase in [11] is -3.33% (inactive). Also, in experiment [15], the RAM network inhibition is 8.05% (inactive).
For the compound `O=C(OCC(=O)c1ccc[nH]1)c1ccc(S(=O)(=O)N2CCCCC2)cc1`, the viability in experiment [1] was 94%; in experiment [3] it was 94% (inactive); in [4], 90.9% (inactive); in experiment [5] it was 97.8% (inactive); in experiment [6] (setting [16]) it was 81%; in experiment [6] (setting [17]), 97.8%. For the same compound, the viability in experiment [12] was 99.8% (inactive). Also, in experiment [2], the Her2 level was 98% (inactive). In experiment [6] (H69AR cells + 2 uM doxorubicin), the differential viability (reversal) is 16.8% (inactive). Further, the inhibition in experiment [7] was -3.64% (inactive); in experiment [8], -6.17% (inactive); in experiment [14] it was 3.25% (inactive). Also, the figures for the growth inhibition in experiment [9] and in [10] were -15.2% (inactive) and -4.03% (inactive), respectively. Further, the viability increase in [11] is -0.59% (inactive). Further, the RAM network inhibition in experiment [15] is 3.17% (inactive).
